From PubChem BioAssay AID1159580 (chemical genetic matrix, 2015)
Values joined by “and” are separate entries in the source; they are usually repeats but may differ in a detail not shown here. Identical values can stand only once. About 2,000 (36%) of roughly 5,500 compounds were called active. Another 18% or so got no clear call; they are omitted. Cut-off read from the data, not from the text of the source: active = normalized growth mostly below about 0.91 (no sharp cut-off); inconclusive = no clear call, values can overlap the other calls; inactive = mostly above about 0.92. Some of the results follow.

Assay: chemical genetic growth profiling, strain panel (AID 1159580);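 note: tested at 20 µM; growth read once vehicle control cultures reached saturation at 30 °C; 1 = growth at the plate median or of vehicle wells; lower values mean less growth of the strain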
Conditions: growth OD

Measured: normalized growth

CC(=O)Nc1ccc(OCC(O)CNC(C)C)cc1 (centres undefined)
inactive: S. cerevisiae deletion strains, locus YBR021W, strain FUR4, stronger effect = lower value 1.01 | S. cerevisiae deletion strains, locus YBR229C, strain ROT2, stronger effect = lower value 1 | S. cerevisiae deletion strains, locus YCL029C, strain bik1, stronger effect = lower value 0.995 | S. cerevisiae deletion strains, locus YDL035C, strain GPR1, stronger effect = lower value 1.01 | S. cerevisiae deletion strains, locus YDL074C, strain BRE1, stronger effect = lower value 1.02 | S. cerevisiae deletion strains, locus YDL101C, strain DUN1, stronger effect = lower value 1.01 | S. cerevisiae deletion strains, locus YDL185W, strain tfp1, stronger effect = lower value 1.01 | S. cerevisiae deletion strains, locus YDL192W, strain arf1, stronger effect = lower value 1 | S. cerevisiae deletion strains, locus YDR101C, strain arx1, stronger effect = lower value 1.02 | S. cerevisiae deletion strains, locus YDR150W, strain NUM1, stronger effect = lower value 1.01 | S. cerevisiae deletion strains, locus YDR162C, strain NBP2, stronger effect = lower value 1.01 | S. cerevisiae deletion strains, locus YDR318W, strain mcm21, stronger effect = lower value 1 | S. cerevisiae deletion strains, locus YDR388W, stronger effect = lower value 1 | S. cerevisiae deletion strains, locus YDR502C, strain sam2, stronger effect = lower value 0.99 | S. cerevisiae deletion strains, locus YEL061C, strain CIN8, stronger effect = lower value 1.01 | S. cerevisiae deletion strains, locus YER110C, stronger effect = lower value 1 | S. cerevisiae deletion strains, locus YER155C, strain BEM2, stronger effect = lower value 1.01 | S. cerevisiae deletion strains, locus YER167W, strain BCK2, stronger effect = lower value 1.01 | S. cerevisiae deletion strains, locus YGL078C, strain dbp3, stronger effect = lower value 0.999 | S. cerevisiae deletion strains, locus YGL086W, strain mad1, stronger effect = lower value 1 | S. cerevisiae deletion strains, locus YGL248W, strain PDE1, stronger effect = lower value 1 | S. cerevisiae deletion strains, locus YGR078C, strain PAC10, stronger effect = lower value 1.01 | S. cerevisiae deletion strains, locus YGR135W, strain pre9, stronger effect = lower value 0.996 | S. cerevisiae deletion strains, locus YGR229C, strain SMI1, stronger effect = lower value 1 | S. cerevisiae deletion strains, locus YGR252W, strain gcn5, stronger effect = lower value 0.975 | S. cerevisiae deletion strains, locus YHR030C, strain SLT2, stronger effect = lower value 1.01 and 0.983 | S. cerevisiae deletion strains, locus YHR079C, strain IRE1 (second series), stronger effect = lower value 0.999 | S. cerevisiae deletion strains, locus YHR079C, strain IRE1, stronger effect = lower value 0.978 | S. cerevisiae deletion strains, locus YHR094C, strain hxt1, stronger effect = lower value 0.999 | S. cerevisiae deletion strains, locus YHR129C, strain ARP1, stronger effect = lower value 1.01 | S. cerevisiae deletion strains, locus YHR200W, strain rpn10, stronger effect = lower value 1.01 | S. cerevisiae deletion strains, locus YIL066C, strain RNR3, stronger effect = lower value 1.01 | S. cerevisiae deletion strains, locus YIL073C, strain SPO22, stronger effect = lower value 1.03 | S. cerevisiae deletion strains, locus YIL125W, strain kgd1, stronger effect = lower value 1 | S. cerevisiae deletion strains, locus YIR030C, strain dcg1, stronger effect = lower value 0.995 | S. cerevisiae deletion strains, locus YJL095W, strain BCK1, stronger effect = lower value 1.02 and 0.982 | S. cerevisiae deletion strains, locus YJL134W, strain LCB3, stronger effect = lower value 1.01 | S. cerevisiae deletion strains, locus YJL168C, strain set2, stronger effect = lower value 1 | S. cerevisiae deletion strains, locus YJL187C, strain SWE1 (second series), stronger effect = lower value 1.02 | S. cerevisiae deletion strains, locus YJR043C, strain POL32, stronger effect = lower value 1.01 | S. cerevisiae deletion strains, locus YJR066W, strain TOR1, stronger effect = lower value 0.965 | S. cerevisiae deletion strains, locus YKL009W, strain mrt4, stronger effect = lower value 0.991 | S. cerevisiae deletion strains, locus YKL068W, stronger effect = lower value 1 | S. cerevisiae deletion strains, locus YKL085W, strain MDH1 (second series), stronger effect = lower value 1.01 | S. cerevisiae deletion strains, locus YKL085W, strain MDH1, stronger effect = lower value 1.01 | S. cerevisiae deletion strains, locus YKR001C, strain vps1, stronger effect = lower value 1 | S. cerevisiae deletion strains, locus YLR039C, strain RIC1, stronger effect = lower value 1.05 | S. cerevisiae deletion strains, locus YLR058C, strain SHM2, stronger effect = lower value 1.01 | S. cerevisiae deletion strains, locus YLR102C, strain apc9, stronger effect = lower value 0.996 | S. cerevisiae deletion strains, locus YLR113W, strain HOG1, stronger effect = lower value 1.01 | S. cerevisiae deletion strains, locus YLR262C, strain YPT6, stronger effect = lower value 1.03 | S. cerevisiae deletion strains, locus YLR268W, strain sec22, stronger effect = lower value 0.998 | S. cerevisiae deletion strains, locus YLR330W, strain CHS5, stronger effect = lower value 1.01 | S. cerevisiae deletion strains, locus YLR342W, strain FKS1 (second series), stronger effect = lower value 1.02 | S. cerevisiae deletion strains, locus YLR371W, strain rom2, stronger effect = lower value 1.01 | S. cerevisiae deletion strains, locus YLR418C, strain cdc73, stronger effect = lower value 0.981 | S. cerevisiae deletion strains, locus YML016C, strain PPZ1, stronger effect = lower value 1.01 | S. cerevisiae deletion strains, locus YML032C, strain rad52, stronger effect = lower value 1.02 | S. cerevisiae deletion strains, locus YML124C, strain tub3, stronger effect = lower value 0.998 | S. cerevisiae deletion strains, locus YMR078C, strain ctf18, stronger effect = lower value 1 | S. cerevisiae deletion strains, locus YMR223W, strain ubp8, stronger effect = lower value 0.985 | S. cerevisiae deletion strains, locus YMR307W, strain GAS1, stronger effect = lower value 0.965 | S. cerevisiae deletion strains, locus YNL067W, strain RPL9B, stronger effect = lower value 1.02 | S. cerevisiae deletion strains, locus YNL128W, strain TEP1, stronger effect = lower value 1.02 | S. cerevisiae deletion strains, locus YNL153C, strain GIM3, stronger effect = lower value 1.02 | S. cerevisiae deletion strains, locus YNL183C, strain NPR1, stronger effect = lower value 0.938 | S. cerevisiae deletion strains, locus YNL233W, strain BNI4, stronger effect = lower value 1 | S. cerevisiae deletion strains, locus YNL250W, strain rad50, stronger effect = lower value 0.996 | S. cerevisiae deletion strains, locus YNL271C, strain bni1, stronger effect = lower value 0.992 | S. cerevisiae deletion strains, locus YNL298W, strain CLA4, stronger effect = lower value 1 | S. cerevisiae deletion strains, locus YNL307C, strain MCK1, stronger effect = lower value 1 | S. cerevisiae deletion strains, locus YNR052C, strain pop2, stronger effect = lower value 1.01 | S. cerevisiae deletion strains, locus YOL012C, strain htz1 0.693 | S. cerevisiae deletion strains, locus YOL147C, strain pex11, stronger effect = lower value 0.999 | S. cerevisiae deletion strains, locus YOR061W, strain CKA2, stronger effect = lower value 1.01 | S. cerevisiae deletion strains, locus YOR069W, strain VPS5, stronger effect = lower value 1.01 | S. cerevisiae deletion strains, locus YOR136W, strain idh2, stronger effect = lower value 0.999 | S. cerevisiae deletion strains, locus YOR144C, strain elg1, stronger effect = lower value 0.998 | S. cerevisiae deletion strains, locus YOR184W, strain ser1, stronger effect = lower value 1.01 | S. cerevisiae deletion strains, locus YOR231W, strain MKK1, stronger effect = lower value 0.965 | S. cerevisiae deletion strains, locus YOR316C, strain cot1, stronger effect = lower value 0.997 | S. cerevisiae deletion strains, locus YPL241C, strain CIN2, stronger effect = lower value 1.01 | S. cerevisiae deletion strains, locus YPL256C, strain CLN2, stronger effect = lower value 0.973 | S. cerevisiae deletion strains, locus YPR119W, strain clb2, stronger effect = lower value 1 | S. cerevisiae deletion strains, locus YPR141C, strain kar3, stronger effect = lower value 0.985 | S. cerevisiae deletion strains, locus YPR163C, strain tif3, stronger effect = lower value 1.01 | S. cerevisiae deletion strains, locus YPR167C, strain met16, stronger effect = lower value 1 | S. cerevisiae deletion strains, strain wtn01, stronger effect = lower value 0.979 | S. cerevisiae strains, strain wild type, stronger effect = lower value 1.01
